Sampled rows, rich in hits. Any-hit rate of the full collection: about 6%.
D1 antagonist: human D1 dopamine receptor antagonism; P21728; HEK293 TREx D1 cells, calcium flux, dopamine EC80; hits give low values; activity change, negative = inhibition, % at 10 µM; hit rate 3.2% among 360,000; AID 504652; in the data active = activity change below about -30%; also: % is scaled to controls: 0 for no effect and ±100 for the full control effect
Target sequence (P21728 whole entry, looked up): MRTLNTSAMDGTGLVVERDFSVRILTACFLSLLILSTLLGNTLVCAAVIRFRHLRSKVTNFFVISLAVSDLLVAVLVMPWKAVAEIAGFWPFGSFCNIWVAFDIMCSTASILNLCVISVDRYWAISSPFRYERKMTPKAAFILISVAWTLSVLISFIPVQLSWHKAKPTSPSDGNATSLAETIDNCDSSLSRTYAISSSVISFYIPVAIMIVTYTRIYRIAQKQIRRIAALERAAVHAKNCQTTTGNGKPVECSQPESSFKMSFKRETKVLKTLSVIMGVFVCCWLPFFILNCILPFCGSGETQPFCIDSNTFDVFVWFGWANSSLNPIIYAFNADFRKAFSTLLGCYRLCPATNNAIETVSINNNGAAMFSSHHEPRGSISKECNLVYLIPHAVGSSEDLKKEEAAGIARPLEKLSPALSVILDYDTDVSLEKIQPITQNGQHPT
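Antagonism measured as reduced calcium response to an EC80 dopamine addition following 180 s compound pre-read; cells were inducible HEK293 Trex D1 plated overnight at 30 C, read kinetically at 1 cycle/sec.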
D3 antag: blocks the human D3 dopamine receptor; P35462; D3R cells, DiscoveRx beta-arrestin luminescence, antagonist mode; hits give low values; max response, negative = inhibition, %; hit rate 2.5% among 360,000; AID 652054; in the data active = max response below about -50%; inconclusive = no clear call, values can overlap the other calls; also: % is scaled to controls: 0 for no effect and ±100 for the full control effect
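Cells expressing the human receptor were seeded at 1500 cells/well, incubated overnight at 37 degrees C in 5% CO2, then exposed to library compounds with dopamine controls for 90 minutes at 37 degrees C before luminescent detection.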
D1 PAM: enhances dopamine response at the human D1 receptor; P21728; HEK293 TREx D1 cells, calcium flux, dopamine EC20 potentiation; potentiation, % at 10 µM; hit rate 0.036% among 360,000; AID 504651; in the data active = potentiation above about 30%; also: 0% is about no effect
D1 ag: human D1 receptor agonism; P21728; HEK293 T-REx D1 cells, calcium flux, agonist mode; activation, % at 2 µM; hit rate 1% among 360,000; in the data active = activation above about 30%; also: 0% is about no effect
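Tetracycline-induced HEK293 TREx D1 cells, force-coupled to calcium signalling, were dye-loaded with a no-wash calcium kit. Compound was pin-added after a 10 s baseline. Fluorescence was read kinetically at 1 cycle/s for 180 s, with calcium rises flagged as agonism.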
Chronic BCR inh: blocks chronic active B-cell receptor signaling | hit rate 0.05% among 340,000 | Potency, µM (doses to about 46.1 µM), for the others: at the top dose activity change, negative = inhibition, usual class: inhibitors | ABC-DLBCL IkBa-CBG/CBR reporter, luminescence ratio, 4 h | AID 493014; active = well fitted inhibition curve with a large enough effect in the signal ratio, with a control signal flat, not every such curve was filed as active; inconclusive = small, poorly fitted or top-dose-only effect, or effect the other way, or a change in a side signal; the % refers to the signal ratio;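 also: potency is read from the fitted curve at half-maximal effect; plate controls were basal doxycycline-induced cells for no effect and cells given 10 µM MG132 for full effect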
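Concentration-response series (up to 46 uM) were applied to TMD8 dual-reporter cells for 4 h at 37C with doxycycline. Green/red ratio, after filter-overlap correction, defined %Activity; red signal alone was normalised to basal cells and zero luminescence.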
DRD3 agonist: D3 dopamine receptor (human) agonism | P35462 | D3R DiscoveRx beta-arrestin cells, luminescence, 90 min | max activation, % | hit rate 0.58% among 410,000; in the data active = max activation above about 30%; also: 0% is about no effect
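Cells at 1500/well, incubated overnight, then treated with pinned compounds (dopamine as control) for 90 min at 37 degrees C. DiscoveRx reagent added for 30 - 60 minutes at room temperature; luminescence read.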
Active calls of the source: *.

`O=C(Nc1nc(-c2ccc(S(=O)(=O)N3CCOCC3)cc2)cs1)c1ccccc1` gave D1 antagonist -12, D3 antag 11, D1 PAM -2, D1 ag 9, Chronic BCR inh inconclusive and DRD3 agonist 9.
Cc1ccccc1C(=O)NCc1ccc2c(c1)CCN2C(=O)c1ccccc1 was read as D1 antagonist -41*, D1 PAM -4, D1 ag 8, Chronic BCR inh -10% and DRD3 agonist -6.
For FC(F)(F)c1cc(C(F)(F)F)c2ccc(N3CCOCC3)nc2n1 the results were D1 antagonist -2, D3 antag 12, D1 PAM -6, D1 ag 0, Chronic BCR inh -1% and DRD3 agonist 5.
For Cc1cc(C(F)F)n2nc(C(=O)Nc3cccc(C(F)(F)F)c3)nc2n1 the results were D1 antagonist -40*, D3 antag inconclusive, D1 PAM -5, D1 ag -1, Chronic BCR inh inconclusive and DRD3 agonist -2.
For CN(CCc1ccccc1)C1CCCN(S(=O)(=O)c2cccc(F)c2)C1 (stereo not given) the results were D1 antagonist -9, D3 antag -63*, D1 PAM -11, D1 ag -3, Chronic BCR inh 1% and DRD3 agonist -7.
Cc1cccc(OCCNc2cc(N3CCOCC3)ccc2[N+](=O)[O-])c1 was read as D1 antagonist 0, D3 antag 23, D1 PAM -8, D1 ag 3, Chronic BCR inh inconclusive and DRD3 agonist 8.
For Cc1ccc(C(=O)N2[C@@H]3CN(C)C(=O)[C@@]2(C)[C@H]2C(=O)N(Cc4ccccc4)C(=O)[C@@H]32)cc1 the results were D3 antag 12 and DRD3 agonist 32*.
Screening COC(=O)CN1C(=O)CSc2ccc(S(=O)(=O)Nc3ccccc3)cc21 returned D1 antagonist 20, D1 PAM -1, D1 ag -1 and DRD3 agonist 4.
`Cc1ccc(NS(=O)(=O)c2ccc(C(=O)N3CC(C)CC(C)C3)cc2)cc1` (stereo not given) gave D1 antagonist -42*, D3 antag -3, D1 PAM 1, D1 ag 73*, Chronic BCR inh -27% and DRD3 agonist -3.
COc1ccc(Cn2c(CNS(=O)(=O)c3ccc(C)c(C)c3)nc3cccnc32)cc1 was read as D1 antagonist -10, D1 PAM -4, D1 ag 3 and DRD3 agonist -9.
COc1ccc(OC)c(CCNC(=O)CCCn2c(=O)c3cccn3c3ccc(F)cc32)c1 was read as D1 antagonist -9, D1 PAM -4, D1 ag 5 and DRD3 agonist 4.
For CC1C/C(=C/c2ccccn2)C(=O)/C(=C/c2ccccn2)C1 (stereo not given) the results were D1 antagonist -6, D3 antag -60*, D1 PAM -6, D1 ag 0, Chronic BCR inh inconclusive and DRD3 agonist -22.
`CCCS(=O)(=O)c1nc(S(=O)(=O)c2ccc(C)cc2)c(N2CCN(C)CC2)s1` gave D1 antagonist -9, D3 antag -61*, D1 PAM -2, D1 ag -1, Chronic BCR inh -7% and DRD3 agonist -17.
Screening CCNC(=O)C1(C)CCCN(Cc2ccccc2-c2ccccc2)C1 (stereo not given) returned D3 antag inconclusive and DRD3 agonist -3.
COc1ccccc1NS(=O)(=O)c1ccc(C(=O)NCC2(N(C)C)CCCCC2)cc1 was read as D1 antagonist 0, D3 antag -25, D1 PAM 6, D1 ag 3, Chronic BCR inh -10% and DRD3 agonist -8.
Cc1ccc(-c2nc3cccnc3o2)cc1NC(=O)COc1ccc(C(C)(C)C)cc1 was read as D1 antagonist -7, D3 antag 103, D1 PAM 13, D1 ag 3, Chronic BCR inh inconclusive and DRD3 agonist 79*.
COc1ccc(NC(=O)c2ccc(-c3nc(CSc4ccccc4)c(C)o3)cc2)c(OC)c1 was read as D1 antagonist -10, D1 PAM -4, D1 ag 4 and DRD3 agonist 3.
COc1cc(C)ccc1OCCCCOc1ccccc1C(C)=O was read as D1 antagonist -49*, D3 antag 12, D1 PAM -6, D1 ag 18, Chronic BCR inh 0% and DRD3 agonist 6.
For Clc1ccc(C(c2ccccc2)N2CCN(c3ccccn3)CC2)cc1 (stereo not given) the results were D1 antagonist -3, D3 antag 13, D1 PAM 2, D1 ag 3, Chronic BCR inh 18% and DRD3 agonist -6.
For CCCN(CCC)CCCNC(=O)c1ccc2c(c1)N(CC)C(=O)c1ccccc1S2=O (stereo not given) the results were D1 antagonist -6, D3 antag -93*, D1 PAM -3, D1 ag 2, Chronic BCR inh -12% and DRD3 agonist -5.
Screening COCCNC(=O)C1(C)CCCN(Cc2ccc(OC)cc2)C1 (stereo not given) returned D3 antag -5 and DRD3 agonist -1.
`Cc1cc2oc(C(=O)Nc3sc4c(c3C(=O)NCc3ccco3)CCC4)cc(=O)c2cc1C` gave D1 antagonist -12, D1 PAM 0, D1 ag -1 and DRD3 agonist 7.
For CCN(CC)CCC(C)OC(c1ccccc1)c1ccccc1 (stereo not given) the results were D1 antagonist 26, D3 antag -53*, D1 PAM -3, D1 ag 10, Chronic BCR inh 0% and DRD3 agonist -4.
For CCN1C(=O)[C@H]2[C@@H](c3ccc(-c4cc(C(C)=O)cs4)cc3)N[C@@](Cc3ccccc3)(C(=O)OC)[C@H]2C1=O the results were D3 antag -14, Chronic BCR inh 0% and DRD3 agonist 37*.
Screening COc1ccc(-c2nc3ccc(C)cn3c2CC(C)(C)C)cc1OC returned D3 antag -1 and DRD3 agonist -4.
CCCCCCN1C=C/C(=C\C=C(C#N)C#N)c2ccccc21 was read as D1 antagonist -4, D3 antag -30, D1 PAM -2, D1 ag 5, Chronic BCR inh 11% and DRD3 agonist -16.
Screening CCc1ccc(-n2nc3ccc(NC(=O)c4cc5ccccc5o4)cc3n2)cc1 returned D1 antagonist 9, D1 PAM 1, D1 ag 1 and DRD3 agonist 4.

Screening results from PubChem BioAssay.
